# Screen size: about 290,000 compounds; about 4,200 (1.4%) were called active.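 How the source made its calls: active means binding response more than 3 SD above or below the average of its plate-row segment, actives on both sides; inconclusive means wells at one plate position flagged as instrument error; inactive means the rest.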 What follows is part of a selection rich in actives, with near analogues and random picks from the rest.
# Target: Mitogen-activated protein kinase kinase kinase 3 (Homo sapiens) (UniProt Q99759)
# Test: compounds raising or lowering MEK5 association with MEKK3 PB1 – biochemical, wildtype MEKK3, multiplex bead flow cytometry, Alexa488-MEK5, primary screen (AID 1529);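 further: Alexa488 bead fluorescence after subtracting the streptavidin-only scavenger bead signal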
# Conditions: bead-based flow cytometry, Alexa488-MEK5 binding to MEKK3; at 10 µM; actives lie on both sides; 0 = blocked by unlabeled MEK5, 100 = vehicle
# Mitogen-activated protein kinase kinase kinase 3 (Homo sapiens), sequence (Q99759 whole entry, looked up): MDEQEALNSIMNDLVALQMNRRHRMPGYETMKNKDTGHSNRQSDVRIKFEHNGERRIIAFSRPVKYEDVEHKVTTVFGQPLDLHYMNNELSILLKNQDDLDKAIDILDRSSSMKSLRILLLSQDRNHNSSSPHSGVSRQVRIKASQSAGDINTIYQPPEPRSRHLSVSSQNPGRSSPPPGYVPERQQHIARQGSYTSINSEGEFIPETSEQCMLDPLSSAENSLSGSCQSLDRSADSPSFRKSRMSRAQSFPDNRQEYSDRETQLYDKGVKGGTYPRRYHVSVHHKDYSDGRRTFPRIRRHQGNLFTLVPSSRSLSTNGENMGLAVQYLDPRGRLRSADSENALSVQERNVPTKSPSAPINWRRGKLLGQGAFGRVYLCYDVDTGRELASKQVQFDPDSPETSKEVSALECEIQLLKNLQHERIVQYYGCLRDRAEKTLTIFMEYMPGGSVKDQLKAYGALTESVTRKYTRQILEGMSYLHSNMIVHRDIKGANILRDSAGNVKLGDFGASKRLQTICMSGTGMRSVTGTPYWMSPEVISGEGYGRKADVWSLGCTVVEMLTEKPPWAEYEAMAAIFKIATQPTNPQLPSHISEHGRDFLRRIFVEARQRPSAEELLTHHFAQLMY
row,Compound,binding response (% of control)
1,O=C(O)c1cc(Cl)c(Cl)cc1C(=O)Nc1cccc2ncccc12,128% (active)
2,O=C(Cn1cc(C(=O)C2CC2)c2ccccc21)Nc1ccccc1Cl,99% (inactive)
3,COc1cccc(OC)c1C(=O)Nc1ccc(Cc2ccncc2)cc1,147% (active)
4,CS(=O)(=O)N(CC(=O)N1CCOCC1)c1cccc(Cl)c1Cl,102% (inactive)
5,CNC[C@H](CC1CCCCC1)NC[C@H](NCCC1CCCC1)[C@H](C)O,102% (inactive)
6,COC(=O)c1c(NC(=O)c2ccccc2F)sc2c1C(C(=O)OC)CC2 (configuration not stated),98% (inactive)
7,Cc1nnc(SCc2cccc(Cl)c2)n(N)c1=O,98% (inactive)
8,N#Cc1ccc(CSc2ncccn2)cc1,101% (inactive)
9,COC(=O)C(C)NC(=O)COc1ccc2ccccc2c1 (configuration not stated),98% (inactive)
10,Cc1ccc(-n2c(SCC(=O)N3c4ccccc4Sc4ccccc43)nnc2-c2ccncc2)cc1,97% (inactive)
11,COc1ccccc1CC(=O)Nc1ccc([N+](=O)[O-])cc1OC,139% (active)
12,C=CCSc1nnc2c(n1)-c1cccc3cccc-2c13,104% (inactive)
13,N#C/C(=C\C1=C(N2CCOCC2)C(=C\c2ccccc2)/CC1)C(=O)Nc1ccccc1F,8% [inhibitor] (active)
14,O=C(CCNS(=O)(=O)c1cccs1)N1CCN(c2ccc(F)cc2)CC1,102% (inactive)
15,CCn1cc(CN2CCC(C(=O)Nc3cccc(-c4cccc(Cl)c4)c3)CC2)c(C)n1,107% (inactive)
16,CCCCn1c(SCC(=O)NCCc2ccc(OC)c(OC)c2)nc2c1c(=O)n(C)c(=O)n2C,0% [inhibitor] (active)
17,Cc1cc(=O)n2nc(N3CCCC(C(=O)NCc4ccc(Cl)cc4)C3)sc2n1 (configuration not stated),99% (inactive)
18,CNC(=O)/C(=C\C=C\c1ccccc1)NC(=O)c1ccc([N+](=O)[O-])cc1,73% [inhibitor] (active)
19,COc1ccc(C(=O)NCc2nnc(SCCOc3ccccc3)n2C)cc1,102% (inactive)
20,CCN1C(=O)N[C@@H](CCc2ccccc2)C(C(=O)OC)=C1C,101% (inactive)
21,Cc1cc(C)cc(NC(=O)NCc2ccccn2)c1,101% (inactive)
22,COc1ccc(C(=O)NCC(=O)N/N=C/c2ccc([N+](=O)[O-])s2)cc1OC,102% (inactive)
23,Fc1ccc2c(c1)C(c1cccnc1)=NNC(c1cccs1)=N2,107% (inactive)
24,COc1cccc(OC)c1C(=O)Nc1ccc2c(c1)n(C)c(=O)n2C,109% (inactive)
25,O=C(NCCCN1CCCCCC1)c1ccc(N2CCCC2=O)cc1,108% (inactive)

row,Compound,binding response (% of control)
1,O=C(CN1C(=O)CSC1=O)N1CCCC(Nc2ccc(F)cc2)C1 (configuration not stated),102% (inactive)
2,COc1ccc(OCC(=O)NNC(=O)c2cccc(C)c2)cc1,103% (inactive)
3,COc1ccc(/C=C2\SC(=O)N(CCC(=O)NCCCn3ccnc3)C2=O)cc1,100% (inactive)
4,COc1ccc(/C=C(\NC(=O)c2ccc(OC)c(OC)c2)C(=O)NCCc2c[nH]c3ccccc23)cc1,103% (inactive)
5,Cc1ccc(Cn2c(C)c3cnn(CC(=O)NCc4ccccn4)c(=O)c3c2C)cc1,100% (inactive)
6,COC(=O)c1cc(NC(=O)c2ccco2)ccc1N1CCOCC1,95% (inactive)
7,O=C(COC(=O)c1ccccc1)Nc1cccc(S(=O)(=O)N2CCOCC2)c1,104% (inactive)
8,Fc1ccccc1COc1cccc2cccnc12,105% (inactive)
9,COc1ccc(C(=O)NCC(=O)N/N=C/c2ccc([N+](=O)[O-])o2)cc1OC,133% (active)
10,C=CCOC(=O)C1=C[C@H](c2ccc(Br)cc2)C[C@H](OCCCCO)O1,99% (inactive)
11,CCOC(=O)CSc1nnc(NC(=O)C2CC(=O)N(c3ccc(F)cc3)C2)s1 (configuration not stated),102% (inactive)
12,COc1ccc(CCn2c(NN=C3CCCC3)nc3c2c(=O)[nH]c(=O)n3C)cc1,44% [inhibitor] (active)
13,CCNC(=O)Nc1ccc(S(=O)(=O)Nc2cnc(C)nc2C)cc1,101% (inactive)
14,CO/N=C(\N)c1ccc([N+](=O)[O-])cc1,98% (inactive)
15,COc1ccc(CNc2ncnc3ccccc23)cc1,100% (inactive)
16,CC1CCC(NC(=O)c2ccc(N3CCCC3=O)cc2)CC1 (configuration not stated),104% (inactive)
17,Cc1ccccc1-c1ccc(Nc2ccc(C(=O)N3CCOCC3)cc2)nn1,79% [inhibitor] (active)
18,Cc1nc2nc3c(cn2n1)C(=O)CC(c1ccccc1)C3 (configuration not stated),95% (inactive)
19,O=C(c1cccs1)N(Cc1cc2ccccc2[nH]c1=O)CC1CCCO1 (configuration not stated),99% (inactive)
20,CC(=O)Nc1ccc(NC(=O)COc2ccc(-c3ccccc3)cc2)cc1,99% (inactive)
21,Cc1ccccc1OCC(=O)Nc1ccc(N2CCN(C(=O)C(C)C)CC2)c(Cl)c1,122% (active)
22,CC(=O)Cn1cnc2c(cnn2-c2ccccc2)c1=O,102% (inactive)
23,O=C(O)/C(=C/c1cccnc1)NC(=O)c1ccccc1,156% (active)
24,CCSc1nnc(SCC(=O)NNC(=O)c2ccccc2F)s1,101% (inactive)
25,N#C/C(=C/c1ccc(N2CCOCC2)o1)C(=O)N1CCOCC1,94% (inactive)

row,Compound,binding response (% of control)
1,CCn1c(SCC(=O)NC2CCCC2)nnc1-c1ccoc1C,98% (inactive)
2,CCOC(=O)c1cc2occc2n1CC(=O)N1CCN(C(=O)c2ccco2)CC1,0% [inhibitor] (active)
3,Cc1cccc(CSc2nnc(C)c(=O)n2N)c1,128% (active)
4,COc1ccc(Cl)cc1-n1c(C)cc(C(=O)OCC(=O)N2CC(=O)Nc3ccccc32)c1C,105% (inactive)
5,O=C(COC(=O)CNC(=O)c1ccco1)Nc1ccc(F)cc1,65% [inhibitor] (active)
6,Cc1ccc2occ(/C=N/NC(=O)c3ccccc3C)c(=O)c2c1,104% (inactive)
7,COc1ccc2nc(Nc3nc(-c4ccncc4)cs3)sc2c1,104% (inactive)
8,O=C(CCCCCn1c(=S)[nH]c2ccsc2c1=O)NC1CCCCC1,102% (inactive)
9,CC(=O)Nc1ccc(N2CCOCC2)c(C(=O)Nc2cccc(C)c2)c1,2% [inhibitor] (active)
10,COc1cccc2sc(N(CCCN(C)C)C(=O)CCS(=O)(=O)c3ccccc3)nc12,97% (inactive)
11,COc1ccc(C(=O)O/N=C(\N)c2ccccn2)cc1[N+](=O)[O-],107% (inactive)
12,CCOC(=O)c1ccc(CS(=O)c2ccc(Cl)cc2)o1 (configuration not stated),100% (inactive)
13,Cc1nc2cc(S(=O)(=O)C(F)(F)F)ccc2s1,129% (active)
14,COc1ccc(C(=O)NC(=S)N2CCCCC2c2cccnc2)cc1OC (configuration not stated),98% (inactive)
15,C(=N\N1CCN(c2ccccn2)CC1)/C1=C(N2CCOCC2)C(=C/c2ccccc2)/CC1,102% (inactive)
16,Cc1ccc(-n2nc(C)c(/C=N/NC(=O)c3cccs3)c2Cl)cc1,106% (inactive)
17,Cn1c(=O)c2c(nc(N/N=C/c3cccs3)n2Cc2ccc(Br)cc2)n(C)c1=O,131% (active)
18,COc1ccc(-c2[nH]ncc2CN(C)Cc2c(C)n[nH]c2C)c(OC)c1,0% [inhibitor] (active)
19,COc1nnc(-c2ccc(C)c(S(=O)(=O)N(C)C)c2)c2ccccc12,101% (inactive)
20,C=C(C)C1CC=C(C)/C(=N\NC(=O)CNc2ccccc2OC)C1 (configuration not stated),128% (active)
21,Cc1cc(C(=O)NCCCc2ccccc2)no1,99% (inactive)
22,CCCNC(=O)CCn1nc(-c2ccccc2)c2ccccc2c1=O,94% (inactive)
23,Cc1ccc(S(=O)(=O)NCC(C)NS(C)(=O)=O)cc1 (configuration not stated),97% (inactive)
24,c1ccc(-c2cc(N3CCCCC3)c3ccccc3n2)cc1,100% (inactive)
25,CCc1ccc2nc3sc(C(=O)Nc4nnc(CC)s4)c(N)c3cc2c1,103% (inactive)

row,Compound,binding response (% of control)
1,Cc1nnc(SCC(=O)Nc2ccc(S(=O)(=O)Nc3ccc(Cl)nn3)cc2)s1,99% (inactive)
2,CC(C)CNC(=O)C(=O)NCc1ccccc1,96% (inactive)
3,COC(=O)c1ccc(N2CCOCC2)c(NC(=O)c2ccc(Br)o2)c1,101% (inactive)
4,O=C(Nc1cccc(NC(=O)c2cccc(F)c2)c1)c1ccccc1,101% (inactive)
5,Cc1onc(-c2ccccc2Cl)c1C(=O)NCCn1ccc2ccccc21,98% (inactive)
6,Cc1cc(C)nc(-n2ncc3c2CC(c2ccc(C(C)C)cc2)CC3=O)n1 (configuration not stated),148% (active)
7,CC1CCN(c2ccc([N+](=O)[O-])cc2C(N)=O)CC1,100% (inactive)
8,CC(NC(=O)c1cc2cc(Cl)ccc2oc1=N)c1ccccc1 (configuration not stated),100% (inactive)
9,COc1cc(OC)cc(C(=O)OCC(=O)Nc2sccc2C(N)=O)c1,97% (inactive)
10,CCc1noc(C)c1C(=O)N1CCCC(N2CCN(c3ccc(F)cc3)CC2)C1 (configuration not stated),91% (inactive)
11,COc1ccc(C(=O)COC(=O)CNC(=O)c2cccs2)cc1Br,99% (inactive)
12,CCOC(=O)N1CCN(C(=O)c2n[nH]c(=O)c3ccccc23)CC1,100% (inactive)
13,Cn1c2ccccc2c(=O)c2c(=O)n(Cc3ccco3)c(COc3ccccc3)nc21,130% (active)
14,Cc1nc2ccc(S(=O)(=O)NCC(=O)O)cc2s1,106% (inactive)
15,COc1ccc(CCNC(=O)CSCc2ccc(Br)cc2)cc1OC,104% (inactive)
16,CCOC(=O)N1CCN(CCC(=O)Nc2cc(OC)ccc2OC)CC1,96% (inactive)
17,COc1ccccc1CNC(=O)c1ccc(N(C)S(=O)(=O)c2ccc(C)cc2)cc1,96% (inactive)
18,O=C(CCS(=O)(=O)c1ccc(Br)cc1)NCCc1ccc(Cl)cc1,105% (inactive)
19,O=C(c1cccs1)N(C(=O)c1cccs1)c1ccccn1,94% (inactive)
20,CCNC(=O)c1cnn(-c2ccccc2)c1-c1ccccc1,103% (inactive)
21,COc1ccccc1C(=O)Nn1c(-c2cccs2)nc2ccccc2c1=O,111% (inactive)
22,Cc1cccc(NC(=O)CN2C(=O)c3ccccc3C2=O)c1C,110% (inactive)
